Experimental data as given in PubChem BioAssay AID504832 (National Center for Advancing Translational Sciences (NCATS), 2011).
In all, about 310,000 compounds went through this assay and about 18,000 (5.8%) were called active. Roughly 22% stayed inconclusive and do not appear here. The sample holds actives, similar compounds and a random draw of the others, so the mix is not that of the screen. Calls follow the shape of the dose curve; as a rule, active = well fitted inhibition curve with a large enough effect; inconclusive = small, poorly fitted or top-dose-only effect, or another doubt; inactive = no such curve, though single readings can be large or run the other way.

Assay: Primary qHTS for delayed death inhibitors of the malarial parasite plastid, 48 hour incubation
Settings: P. falciparum luciferase growth in erythrocytes; series mostly up to 28.7 µM; activity change, negative = inhibition: at the top concentration
From the text: The goal of this screen is to discover new antimalarial compounds that act by inhibiting the development of the apicoplast in the malarial parasite Plasmodium falciparum. The biochemical processes that make this organelle essential for erythrocytic stage parasites are not well understood. However, antibiotics such as azithromycin and tetracycline, which target the apicoplast translational machinery, have a potent antimalarial effect.
We have developed a cell-based assay that measures parasite growth based on the expression of an integrated copy of a firefly luciferase reporter. To detect small molecules that cause this "delayed death" phenotype, erythrocytes infected with the luciferase-expressing parasites were incubated with compounds for either one or two generations, corresponding to 48 and 96 hours, respectively. Compounds that inhibit parasite growth in the second generation, but not the first, should be enriched in antimalarials that target the apicoplast. Growth inhibition is detected by a decrease in luciferase activity.
Assay Provider: David Fidock and Eric Ekland, Columbia University
Keywords: NIH Roadmap, MLPCN, MLI, MLSMR, qHTS, NCGC, qHTS, malaria, luciferase, viability
Four microliters of culture medium (RPMI 1640 with 0.5% w/v Albumax (GIBCO), 24 mM sodium bicarbonate and 10 ug/mL gentamycin) were dispensed by a Multi-drop Combi into white solid 1536-well plates (Grenier) and 23 nL compound was added by a pin tool. Four microliters of infected erythrocytes (2% hematocrit, 0.1% parasitemia final concentration) in culture medium were dispensed and the plates incubated for 48 hours at 37 C in 5% CO2. Two microliters of luciferase detection reagent was added and luminescence was detected by a ViewLux (PerkinElmer) reader.
% is scaled to controls: 0 for no effect and ±100 for the full control effect; potency is read from the fitted curve at half-maximal effect.

Structure (SMILES) | activity change, negative = inhibition | Potency
COc1ccccc1CC(=O)Nc1ccc(S(=O)(=O)N2CCCC2)cc1 | -21.9% (inactive) | 
O=C(C1CCCN(S(=O)(=O)c2ccccc2)C1)N1CCN(c2ccc(F)cc2)CC1 (centres undefined) |  | 13.1 µM (active)
O=C(CSC1=NS(=O)(=O)c2cc(F)ccc2N1)Nc1ccccc1F | 13.4% (inactive) | 
CCN1C(=O)[C@H]2[C@@H](c3ccc(-c4ccc(OC)cc4)cc3)N[C@@](Cc3ccccc3)(C(=O)OC)[C@H]2C1=O |  | 9.28 µM (active)
Cc1cc(C)cc(C(=O)NC(CC(N)=O)c2ccc(N3CCC(N4CCCCC4)CC3)c([N+](=O)[O-])c2)c1 (centres undefined) | -1.82% (inactive) | 
O=C(OCC(=O)N(CCc1ccccc1)Cc1ccccc1)c1ccccc1[N+](=O)[O-] | 33.7% (inactive) | 
O=C(Nc1ccon1)c1sc2ccccc2c1Cl | 21.9% (inactive) | 
O=C(Nc1ccc(S(=O)(=O)N2CCCCC2)cc1)C1CCN(C(=O)c2ccc(F)cc2)CC1 |  | 9.28 µM (active)
Cn1c(N)c(C(=O)COC(=O)COc2ccc(Cl)cc2)c(=O)n(C)c1=O | 20.5% (inactive) | 
CC(C)OC(=O)c1ccc(COc2ccc3ccc(=O)oc3c2)o1 | 22% (inactive) | 
COc1ccc(CCNC(=O)Cc2ccc(C)cc2)cc1OC | -4.17% (inactive) | 
CCCc1cc(=O)oc2c(C)c(OCC(=O)NCc3ccccn3)ccc12 | 4.08% (inactive) | 
Cc1ccc(-n2ncc3c2CC(C)(C)CC3NC(=O)CCc2cnn(C)c2)cc1 (centres undefined) | -10.4% (inactive) | 
Cc1cc(SCc2c(F)cccc2Cl)nc(=O)[nH]1 | -16.1% (inactive) | 
COc1ccc(C(=O)NCC(=O)N/N=C/c2ccc([N+](=O)[O-])o2)cc1OC |  | 6.57 µM (active)
CCCn1c(=N)n(CC(=O)c2ccc(Cl)c(Cl)c2)c2ccccc21 |  | 7.38 µM (active)
Cc1ccc(-c2nnn(CC(=O)N(Cc3ccco3)C(C(=O)NC(C)(C)C)c3ccncc3)n2)o1 (centres undefined) |  | 14.7 µM (active)
CCc1sc(C(=O)N2CCN(CC(=O)Nc3cccc(F)c3)CC2)cc1C | 4.46% (inactive) | 
COc1ccc(C/C(C)=N/NC(=O)c2ccncc2)cc1 | -0.335% (inactive) | 
Cn1c(SCC(=O)N2CCOCC2)nnc1-c1ccc2ncccc2c1 | 17% (inactive) | 
COCC1CCN(C(=O)C2CCC(=O)N(CC3CCCCC3)C2)CC1 (centres undefined) | 3.07% (inactive) | 
O=C(NC1CCCC1)C1CC(=O)N(c2ccc(F)cc2)C1 (centres undefined) | 46.9% (inactive) | 
COc1ccc(Cl)cc1C(=O)NNC(=S)NC1CCCC1 | -17.5% (inactive) | 

Structure (SMILES) | activity change, negative = inhibition | Potency
COc1cc(NC(=O)c2ccccc2)c(OC)cc1NC(=O)Cc1ccccc1 | -22.9% (inactive) | 
O=C(NCc1ccc2c(c1)OCO2)c1cc(F)c(F)cc1Cl | 65.5% (inactive) | 
COc1ccc(/C=N/S(=O)(=O)c2ccccc2)cc1OC | -9.68% (inactive) | 
O=[N+]([O-])c1ccc(N/N=C2/CCCCC2c2ccccn2)c([N+](=O)[O-])c1 (centres undefined) | 2.85% (inactive) | 
CC1(C)O[C@@H]2[C@H](O1)[C@@H](COS(=O)(=O)O)O[C@H]2n1ccc(=O)[nH]c1=O | 26.7% (inactive) | 
CS(=O)(=O)N(Cc1ccc(Cl)cc1)c1ccc(C(=O)NCCSCc2ccco2)cc1 | 13.7% (inactive) | 
O=C(/C=C(O)/C=C/c1ccc(O)cc1)/C=C/c1ccc(O)cc1 | -5.54% (inactive) | 
COc1ccccc1C(=O)NCCC(=O)NC1=NCCS1 | 13.4% (inactive) | 
O=C(NCCOc1cccnc1)c1ccc(OC2CCN(Cc3ccccn3)CC2)cc1 | -22.5% (inactive) | 
Cc1cccc(NC(=O)c2ccc([N+](=O)[O-])o2)c1 |  | 13.1 µM (active)
COc1c(C)cccc1C(=O)Nc1cc(Cl)ccc1N1CCOCC1 | -1.23% (inactive) | 
CSCCC(NC(=O)c1ccccc1)C(=O)N1CCCCCCC1 (centres undefined) | -5.02% (inactive) | 
Cc1noc(C)c1COC(=O)COc1ccc(-c2ccccc2)cc1 |  | inactive
COc1ccc(CC(=O)OC(C)C(=O)Nc2ccc(S(N)(=O)=O)cc2)cc1 (centres undefined) | 6% (inactive) | 
COc1ccc(CC(=O)N/N=C(\C)c2ccccn2)cc1 |  | 3.29 µM (active)
COc1ccc(OCC(O)CN(C)C(=O)C(C)Oc2ccccc2)cc1 (centres undefined) | -15.8% (inactive) | 
O=C(Nc1ccccc1)OCc1cn(-c2ccc(Cl)cc2)nn1 | 50.9% (inactive) | 
COc1ccc(C2Nc3ccccc3C(=O)N2Cc2ccccc2)cc1Cn1nnc2ccccc21 (centres undefined) |  | 3.7 µM (active)
C=CCOc1ccc(/C=C/C(=O)OCC(=O)NC(C)c2ccc(F)cc2)cc1 (centres undefined) | 0% (inactive) | 
COc1ccccc1CCNC(=O)c1c(C)nn(CC(C)C)c1Cl | 2.24% (inactive) | 
Cc1ccc(-c2csc3nnc(SCC(=O)NCc4ccco4)n23)cc1 |  | 9.28 µM (active)
CN(C)/C=C/C(=O)c1ccccc1F | -0.84% (inactive) | 
COc1ccc(OC)c(S(=O)(=O)n2c([N+](=O)[O-])cnc2C)c1 | 17.9% (inactive) | 

Structure (SMILES) | activity change, negative = inhibition | Potency
Cc1cc(NC(=O)CSc2nc3c(cc2C#N)CCCCC3)no1 | 42.4% (inactive) | 
OC(c1nc2ccc(F)cc2[nH]1)C(O)c1nc2ccc(F)cc2[nH]1 (centres undefined) | 11.2% (inactive) | 
CCCOC(=O)c1[nH]c2c(c1C)C(=O)CC(c1cc(OC)c(OC)c(OC)c1)C2 (centres undefined) |  | 1.65 µM (active)
Cc1ccc(S(=O)(=O)NCC(=O)N2CCOCCOCCOCCOCC2)cc1 | 22.8% (inactive) | 
NC(=O)c1c(NC(=O)c2ccccc2)sc2c1CCCC2 | 225% (inactive) | 
COCCCn1c2nc3ccccc3nc2c2c(=O)n(Cc3ccc(Cl)cc3)c(C)nc21 | -3.86% (inactive) | 
COc1ccc(S(=O)(=O)N(CC(=O)N/N=C/c2ccc(C(=O)O)cc2)Cc2ccccc2)cc1OC | -7.28% (inactive) | 
CC1CCC(NS(=O)(=O)c2ccc3c(c2)CC(=O)N3)CC1 (centres undefined) | 12.2% (inactive) | 
NNC(=O)c1ccc(Cl)cc1Cl | 10.5% (inactive) | 
O=c1cc(Cl)c2ccccc2n1-c1ccccc1 | -0.654% [at 0.00184 µM] (inactive) | 
COc1cc2[nH]c(=O)n(CCC(=O)NC3CCN(Cc4ccccc4)CC3)c(=O)c2cc1OC | 21.7% (inactive) | 
CN(CC(=O)Nc1ccc(Cl)c(C(F)(F)F)c1)C(=O)CCC(=O)c1ccccc1 | -24.2% (inactive) | 
C=CCn1c(CCc2ccc(OC(C)C)cc2)n[nH]c1=S | 5.51% (inactive) | 
COc1ccc(C(=O)NC2CCN(C(=O)Nc3ccc(F)cc3)CC2)cc1 | -0.699% (inactive) | 
COc1ccc(C(c2nnnn2Cc2cccs2)N2CCN(c3ccccc3)CC2)cc1OC (centres undefined) |  | 14.7 µM (active)
N#Cc1c(/N=C/N2CCCC2)oc(-c2ccccc2)c1-c1ccccc1 |  | 4.65 µM (active)
CCN(CC(=O)NCCCN1CCOCC1)S(=O)(=O)c1cc(Cl)ccc1Cl | 25.9% (inactive) | 
CCOC(=O)c1sc(NC(=O)C2CSC3(C)CCC(=O)N23)nc1C (centres undefined) | -29.7% (inactive) | 
Cc1nc2nc(SCC(=O)Nc3cccc(F)c3)[nH]c2cc1Br | 39.1% (inactive) | 
O=C1c2ccccc2S(=O)(=O)N1CC(O)Cn1c2ccccc2c2ccccc21 (centres undefined) | -9.89% (inactive) | 
CCN(C(=O)CSc1nnnn1-c1ccccc1OC)C1CCS(=O)(=O)C1 (centres undefined) | -20.5% (inactive) | 
CCCNC(=O)c1ccc(Cl)c(Cl)c1 | 27.8% (inactive) | 
COc1ccccc1OC(C)C(=O)Nc1ccc(S(=O)(=O)Nc2nccs2)cc1 (centres undefined) | -1.18% (inactive) | 
